In the library only some 3.4% were active in any assay of this set; here they are far more common.
TEAD-YAP inh: TEAD-YAP interaction inhibition, primary screen, TEAD-YAP interaction inhibitor project, luminescence, HEK-TIYL cells. inhibition, % at 9.12 µM. 640,000 compounds, 1.4% hits. TEAD-Gal4/YAP UAS-luciferase luminescence. AID 1259422, 2018; in the data active means inhibition above about 32%;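 further: 0% = median of test compound wells and 100% = reference inhibitor wells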
GPR151 activ: activators of human GPR151, primary screen, cell-based, PathHunter beta-arrestin, luminescence; G-protein coupled receptor 151 (Homo sapiens), Q8TDV0; PathHunter beta-arrestin GPR151 cells; activation, % at 11.2 µM; 650,000 compounds, 1% hits; AID 1508602, 2020; in the data active means activation above about 4.9%;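 further: 0% = median of compound wells and 100% = cells with positive control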
MITF primary: MITF inhibitors, primary screen, biochemical, AlphaScreen, human. Microphthalmia-associated transcription factor (Homo sapiens), O75030. AlphaScreen MITF homodimerization, bead proximity signal. inhibition, % at 2.6 µM. 650,000 compounds, 0.91% hits; in the data active means inhibition above about 50%;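 further: 0% = vehicle wells with protein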
FBW7 act: FBW7 E3 ligase activators, primary screen, biochemical, AlphaScreen, human; AlphaScreen FBW7–phospho-cyclin E peptide binding, activator screen; normalized activity (activation), % at 26.1 µM; 650,000 compounds, 0.13% hits; in the data active means normalized activity above about 1.9%;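 further: purified mutant Fbw7 with reduced substrate affinity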
GPR151 confirm: GPR151 activators, triplicate retest, confirmation, cell-based, PathHunter beta-arrestin, luminescence. 6,700 tested, under 10 active. GPR151 PathHunter beta-arrestin cells, 90 min; % of EA-reagent control over plate median. shares compounds with GPR151 activ. activation, % at 11.2 µM;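 active means mean percent activation across replicates above the confirmation screen cutoff of 4.91%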
GPR119 ag: GPR119 activators in beta-arrestin cells, counter-screen for GPR151 activator project, cell-based, PathHunter beta-arrestin, luminescence, triplicate. shares compounds with GPR151 activ. 90 min; 0 = compound-well median, 100 = enzyme-acceptor control. activation, % at 11.2 µM. 6,700 compounds, 0.3% hits;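 active means mean percent activation in the counterscreen above 29.09%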;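 further: counterscreen on off-target GPR119 to flag nonselective hits from the GPR151 activator screen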
Target sequence (Q8TDV5 whole entry, looked up): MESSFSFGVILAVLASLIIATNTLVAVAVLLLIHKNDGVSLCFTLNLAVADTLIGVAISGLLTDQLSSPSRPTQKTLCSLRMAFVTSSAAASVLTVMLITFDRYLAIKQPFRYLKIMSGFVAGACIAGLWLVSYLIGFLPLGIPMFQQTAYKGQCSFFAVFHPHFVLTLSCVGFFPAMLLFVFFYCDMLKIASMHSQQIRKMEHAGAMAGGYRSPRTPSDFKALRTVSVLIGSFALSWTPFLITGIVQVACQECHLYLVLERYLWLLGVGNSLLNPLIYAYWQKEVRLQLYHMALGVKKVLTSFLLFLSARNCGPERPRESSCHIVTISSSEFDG
Numbers without * were called inactive; x = no result shown; ! = not active in a repeat.

SMILES | TEAD-YAP inh | GPR151 activ | MITF primary | FBW7 act | GPR151 confirm | GPR119 ag
COc1ccc(N2C(=O)CC(NCC(O)c3ccccc3)C2=O)cc1 (stereo not given) | -8 | 1 | -1 | 0 | x | x
COc1ccc(CSc2nnc(-c3ccccn3)n2N)cc1 | -9 | -2 | 8 | 0 | x | x
O=C(C1CCCCC1)N1CCC(c2nc3ccccc3[nH]2)CC1 | -4 | 5.8* | 4 | 0 | 1 | 9
OC1CCCN(c2ncnc3scc(-c4ccc(Cl)cc4)c23)C1 (stereo not given) | 0 | -1 | 18 | 1 | x | x
Nc1cccc(-c2cccc(C(=O)Nc3ccc(N4CCOCC4)cc3)n2)c1 | -12 | 1 | -12 | 0 | x | x
CCCn1c(=NC(=O)C(C)(C)C)c(C(=O)OCC)cc2c(=O)n3ccccc3nc21 | 7 | 1 | -3 | 1 | x | x
CC1(C)Oc2ccc(C(=O)N3CCCCCC3)cc2N(CC(=O)NCc2ccccc2)C1=O | -5 | 1 | -10 | 0 | x | x
CCCCCc1ccc(OCCOCCn2c[n+](C)c3ccccc32)c(CCCCC)c1 | 52* | 4.9* | -1 | 0 | 0 | -1
CCN(CC)S(=O)(=O)c1ccc(OC)c(NS(=O)(=O)c2cccc([N+](=O)[O-])c2)c1 | 0 | 6.2* | 24 | 0 | 0 | 4
Cc1ccc(C(=O)NCc2nnc(SCC(=O)c3ccccc3)n2-c2cccc(C(F)(F)F)c2)cc1[N+](=O)[O-] | 3 | 2 | -7 | 0 | x | x
CCCCNC(=O)CN(C)S(=O)(=O)c1ccc2c(c1)n(C)c(=O)c(=O)n2C | -8 | 0 | -15 | 0 | x | x
COc1ccc(CCNc2cc(-c3ccc(OC)nc3)ncn2)cc1 | 11 | 5.2* | 6 | 0 | 2 | -4
Cc1ccc(NC(=O)C2CC(Cl)=CCC2C(=O)O)cc1[N+](=O)[O-] (stereo not given) | 9 | 18* | -6 | 0 | 0 | -4
COC(=O)C1CNC(NCCC2=CCCCC2)c2ccccc21 (stereo not given) | -9 | 0 | -9 | 0 | x | x
COC(=O)Cn1c(=NC(C)=O)sc2cc(OC)ccc21 | 11 | 0 | 5 | 0 | x | x
O=C(CSCc1ccc([N+](=O)[O-])cc1)N1CCN(c2cccc(Cl)c2)CC1 | -1 | 13* | 7 | 0 | 0 | -10
CN1C[C@@H]2C[C@@H](c3cc4ccccc4s3)N3CCC[C@@]23C1=O | 1 | 1 | 8 | 0 | x | x
O=C1CCCN1CCn1cnc2c(NCCO)nc(N3CCN(c4ccccn4)CC3)nc21 | -1 | 2 | 17 | 0 | x | x
CC1CCCCN1c1ncccc1C(=O)NC1CCCC1 (stereo not given) | -4 | 6.4* | 30 | 0 | 1 | 4
CCc1c(C(=O)Nc2ccc(C)c(F)c2)[nH]c(C)c1C(C)=O | -12 | 12* | 2 | 0 | -1 | -8
Cc1cc2c(cc3c(=O)n(CC(=O)NCCCN4CCCC(C)C4)nc(C)n32)s1 (stereo not given) | -1 | 7.7* | 8 | 0 | 0 | -8
Clc1cccc(N2CCN(c3ncnc4c3nc3n4CCCCC3)CC2)c1 | 41* | 12* | 8 | 0 | 1 | 2
Cc1cccc(OC(=O)c2cc(-c3ccc(Br)cc3)nc3c(C)cccc23)c1C | -7 | 0 | 0 | 0 | x | x
O=C(O)CN(CCN(CC(=O)O)CC(=O)O)CCN(CC(=O)O)CC(=O)O | 6 | 8.1*! | 41 | 0 | 1 | 10
OC(CNCC1CCCO1)COc1ccc(OCC(O)CNCC2CCCO2)cc1 (stereo not given) | 2 | 1 | 9 | 0 | x | x
SMILES | TEAD-YAP inh | GPR151 activ | MITF primary | FBW7 act | GPR151 confirm | GPR119 ag
COCCCn1c(-c2ccc(F)cc2)nc2c(c(=O)c3ccccc3n2C)c1=O | 0 | 5.9* | 16 | 1 | 0 | -5
Cc1c(NC(=O)CCSc2ccc(Cl)cc2)c(=O)n(-c2ccccc2)n1C | 4 | 5.2* | -1 | 0 | -1 | -12
Cn1c2ccccc2c(=O)c2c(=O)n(CCc3ccccc3)c(-c3ccco3)nc21 | -2 | 9.4* | -12 | 0 | 0 | -5
N#CC(C#N)C(C#N)(C#N)C1CCCCC1=O (stereo not given) | 12 | 1 | 21 | -1 | x | x
CCOc1ccc(-n2nnnc2SCC(=O)N2CCOCC2)cc1 | 3 | 5.3* | -14 | 0 | 0 | 6
Cc1cc2c(c(-c3ccc(C(N)=O)cn3)c1)OC(CNC(=O)C13CC4CC(CC(C4)C1)C3)C2 (stereo not given) | 0 | 7.1* | -9 | 0 | 0 | -3
O=c1c2nnn(Cc3ccc(Cl)cc3)c2ncn1Cc1ccccc1F | 3 | -1 | 15 | 0 | x | x
C=CCc1ccccc1OCCCCNCCCOC | 2 | 1 | 24 | 0 | x | x
CCCCc1ccc(N2C(=O)c3ccccc3NC2c2ccc(Br)cc2)cc1 (stereo not given) | -5 | 0 | 17 | 0 | x | x
O=C(NCCO)c1ccnc(-c2ccc(N3CCOCC3)nc2)c1 | -16 | 1 | 1 | 0 | x | x
COc1ccc(C(=O)OCc2cc([N+](=O)[O-])cc3c2OCOC3)c(OC)c1OC | 6 | -2 | 13 | 0 | x | x
O=C1NC(c2ccc([N+](=O)[O-])o2)C(C(=O)c2ccccc2)C(O)(C(F)(F)F)N1 (stereo not given) | 3 | -1 | 11 | 0 | x | x
CCOc1ccccc1C1C(C(=O)OC)=C(N)OC2=C1C(=O)CCC2 (stereo not given) | 1 | 6.0* | 12 | 1 | 1 | 6
Cc1cc(C)cc(NS(=O)(=O)c2ccc(-c3cc(C)no3)cc2)c1 | 58* | 8.2* | -11 | 0 | 1 | -6
CS(=O)(=O)N(CC(=O)N1CCC(C(N)=O)CC1)c1ccc(Oc2ccccc2)cc1 | -8 | 5.0* | -2 | 0 | -1 | -6
CCOc1cc(/C=N/Nc2ccccn2)ccc1OCc1ccc(C(=O)OC)o1 | -1 | 5.4* | -8 | 0 | 0 | -1
CC(=O)Nc1ccc2nc(NC(=O)c3ccc(Cl)cc3Cl)sc2c1 | -41 | 1 | 6 | 0 | x | x
COCCN1CCCc2ccc(NC(=O)c3ccc(C)c(C)c3)cc21 | -58 | 4 | 15 | 0 | x | x
O=C(NC(=S)NNc1ccccn1)C12CC3CC(CC(C3)C1)C2 | 10 | -1 | 9 | 0 | x | x

High-throughput results deposited in PubChem BioAssay by The Scripps Research Institute Molecular Screening Center.
